A collection of fitness landscapes (doi:10.1016/j.celrep.2020.107928)
The full ranking holds about 81,000 sequences; the median of “one-hybrid fitness for binding NBS DNA” is about -0.1, and the highest 2% start at about 0.36. The entries come from a sample that favours the highest values as a whole.

B1: Caulobacter ParB omega fusion; a variant is named by its letters at X, in order, B8GW30 (parent)
chain: MESVVVGEPGMSEGRRGLGRGLSALLGEVDAAPAQAPGEQLGGSREAPIEILQRNPDQPRRTFREEDLEDLSNSIREKGVLQPILVRPSPDTAGEYQIVAGERAWRAAQRAGLKTVPIMVRELDDLAVLEIGIIENVQRADLNVLEEALSYKVLMEKFERTQENIAQTIGKSXSHVANXMRLLXLPDEVQSYLVSGELTAXHARAIAAAADPVALAKQIIEGGLSVRETEALARKAPNLSAGKSKGGRPPRVKDTDTQALESDLSSVLGLDVSIDHRGSTGTLTITYATLEQLDDLCNRLTRGI

Variants of: B1
Assay: one-hybrid fitness for binding NBS DNA (the Noc-binding site; scaled: cognate 1, non-cognate 0); higher = stronger binding
Settings: with NBS DNA site
In short: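 Selection: bacterial one-hybrid in E. coli USO, HIS3 reporter with the site 19 bp from the promoter, 48 hours at 37°C on M9-minus-histidine plus 0.1 mM IPTG and 5 mM 3-AT. Libraries were Caulobacter ParB with four randomised specificity codons, sequenced on Illumina before and after selection. Fitness is the rescaled log change in variant-to-wild-type read ratio, anchored to the cognate and non-cognate sites.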

Row | Variant | one-hybrid fitness for binding NBS DNA
1 | WLRR | ≤ 0.2
2 | NYAI | ≤ 0.2
3 | IRSK | ≤ 0.2
4 | DSWA | ≤ 0.2
5 | ITVR | ≤ 0.2
6 | GKRG | ≤ 0.2
7 | QHVM | ≤ 0.2
8 | QMVM | ≤ 0.2
9 | QKVM | 0.273
10 | QMKM | 0.416
11 | QKPM | ≤ 0.2
12 | QHKM | 0.379
13 | QKKM | 0.409
14 | QHNM | ≤ 0.2
15 | QMQM | ≤ 0.2
16 | GAKC | ≤ 0.2
17 | KIRV | ≤ 0.2
18 | QELA | ≤ 0.2
19 | RQLA | ≤ 0.2
20 | DCST | ≤ 0.2
21 | RPST | ≤ 0.2
22 | RIST | 0.398
23 | RHST | 0.435
24 | RWST | ≤ 0.2

Row | Variant | one-hybrid fitness for binding NBS DNA
25 | RDST | ≤ 0.2
26 | RSST | 0.426
27 | RFST | 0.217
28 | RISP | ≤ 0.2
29 | RHSQ | ≤ 0.2
30 | RHSF | ≤ 0.2
31 | RCST | 0.531
32 | RISH | ≤ 0.2
33 | KFSS | ≤ 0.2
34 | KFVF | ≤ 0.2
35 | LRQC | ≤ 0.2
36 | DWDT | ≤ 0.2
37 | RASG | ≤ 0.2
38 | RAIT | 0.22
39 | RAST | 0.405
40 | WCGS | ≤ 0.2
41 | WSGA | ≤ 0.2
42 | LRTY | ≤ 0.2
43 | RSYS | 0.409
44 | RLYS | 0.34
45 | RCDS | ≤ 0.2
46 | RSPS | ≤ 0.2
47 | RCRS | 0.661
48 | RSIS | 0.203

Row | Variant | one-hybrid fitness for binding NBS DNA
49 | RCIS | 0.281
50 | RPRS | ≤ 0.2
51 | RCRD | ≤ 0.2
52 | RCYS | 0.521
53 | RLRS | 0.541
54 | RLRH | 0.322
55 | PGSA | ≤ 0.2
56 | INQF | ≤ 0.2
57 | RCMW | ≤ 0.2
58 | QPWY | ≤ 0.2
59 | PDHS | ≤ 0.2
60 | CDSD | ≤ 0.2
61 | TLGI | ≤ 0.2
62 | NQER | ≤ 0.2
63 | HRCR | ≤ 0.2
64 | DVPR | ≤ 0.2
65 | LVEQ | ≤ 0.2
66 | RSRS | 0.593
67 | RFYS | ≤ 0.2
68 | RFIS | ≤ 0.2
69 | RMYS | 0.361
70 | RMRN | 0.25
71 | RFRS | 0.446
72 | RMRS | 0.642

Row | Variant | one-hybrid fitness for binding NBS DNA
73 | RSRN | ≤ 0.2
74 | RSRD | ≤ 0.2
75 | GATS | ≤ 0.2
76 | FYHG | ≤ 0.2
77 | RQDG | ≤ 0.2
78 | PLRC | ≤ 0.2
79 | MYHV | ≤ 0.2
80 | MNMN | ≤ 0.2
81 | NSER | ≤ 0.2
82 | IPMG | ≤ 0.2
83 | MNVG | ≤ 0.2
84 | YLLC | ≤ 0.2
85 | QMFR | 0.431
86 | QMAN | ≤ 0.2
87 | QMFD | ≤ 0.2
88 | QMAP | ≤ 0.2
89 | QMFS | 0.251
90 | QMAR | 0.602
91 | KGLV | ≤ 0.2
92 | WVEH | ≤ 0.2
93 | QVVS | ≤ 0.2
94 | VVYG | ≤ 0.2
95 | QRRH | 0.779
96 | QRNN | 0.459

Row | Variant | one-hybrid fitness for binding NBS DNA
97 | NRRH | ≤ 0.2
98 | QCNC | ≤ 0.2
99 | QRNC | 0.44
100 | QRRL | 0.364
101 | QRDH | 0.381
102 | QRDN | ≤ 0.2
103 | QRDD | ≤ 0.2
104 | QRDP | ≤ 0.2
105 | QRDC | 0.227
106 | QCNN | 0.208
107 | WYLT | ≤ 0.2
108 | RDFR | ≤ 0.2
109 | EMRY | ≤ 0.2
110 | KWVR | ≤ 0.2
111 | YLCS | ≤ 0.2
112 | TWCL | ≤ 0.2
113 | SYCN | ≤ 0.2
114 | IVKG | ≤ 0.2
115 | CWPS | ≤ 0.2
116 | QREH | 0.258
117 | QRNQ | 0.439
118 | QRNH | 0.598
119 | QRNP | 0.308
120 | QRND | 0.306

Row | Variant | one-hybrid fitness for binding NBS DNA
121 | QRYH | 0.486
122 | QRWH | 0.301
123 | QRDQ | 0.215
124 | QRDM | ≤ 0.2
125 | QCNM | 0.224
126 | QRNM | 0.461
127 | QSNQ | ≤ 0.2
128 | KICK | ≤ 0.2
129 | QEKS | ≤ 0.2
130 | LWPC | ≤ 0.2
131 | QDAY | ≤ 0.2
132 | RGRV | ≤ 0.2
133 | KRKP | ≤ 0.2
134 | KRKH | 0.482
135 | KRYY | ≤ 0.2
136 | KRKN | 0.272
137 | KRVH | ≤ 0.2
138 | KRVD | ≤ 0.2
139 | KRKD | ≤ 0.2
140 | KRVS | 0.395
141 | KRVY | ≤ 0.2
142 | KRKY | 0.368
143 | KRKM | 0.253
144 | KRKS | 0.536

Row | Variant | one-hybrid fitness for binding NBS DNA
145 | AKVL | ≤ 0.2
146 | ALSW | ≤ 0.2
147 | HILV | ≤ 0.2
148 | LNQE | ≤ 0.2
149 | DNHT | ≤ 0.2
150 | YLSD | ≤ 0.2
151 | HLNK | ≤ 0.2
152 | MSFM | ≤ 0.2
153 | LRFR | ≤ 0.2
154 | TEAT | ≤ 0.2
155 | QRRW | 0.384
156 | QSRW | 0.254
157 | QTDW | ≤ 0.2
158 | QPRW | ≤ 0.2
159 | PRKW | 0.446
160 | PRYW | ≤ 0.2
161 | QRDW | ≤ 0.2
162 | QTRW | 0.417
163 | QTYW | ≤ 0.2
164 | QCRW | 0.371
165 | PRVW | ≤ 0.2
166 | QRYW | 0.203
167 | NMRT | ≤ 0.2
168 | KSRN | ≤ 0.2

Row | Variant | one-hybrid fitness for binding NBS DNA
169 | MPIT | ≤ 0.2
170 | SLCY | ≤ 0.2
171 | ADNG | ≤ 0.2
172 | FLPR | ≤ 0.2
173 | QCKW | 0.324
174 | QSKW | 0.279
175 | QTKW | 0.439
176 | QRKW | 0.411
177 | QTVW | ≤ 0.2
178 | QRVW | ≤ 0.2
179 | NCCT | ≤ 0.2
180 | PANC | ≤ 0.2
181 | PYWD | ≤ 0.2
182 | QGMV | ≤ 0.2
183 | TIMA | ≤ 0.2
184 | FGDS | ≤ 0.2
185 | LKMV | ≤ 0.2
186 | RAVR | 0.277
187 | RGKR | 0.38
188 | RMKR | 0.738
189 | RAKP | ≤ 0.2
190 | RMKY | 0.311
191 | RGYR | ≤ 0.2
192 | RIKR | 0.675

Row | Variant | one-hybrid fitness for binding NBS DNA
193 | RMVR | 0.314
194 | RGVR | ≤ 0.2
195 | RIKD | ≤ 0.2
196 | RAKR | 0.668
197 | RIVR | 0.28
198 | IRVQ | 0.203
199 | VYLC | ≤ 0.2
200 | TESV | ≤ 0.2
201 | QVNP | ≤ 0.2
202 | GTKF | ≤ 0.2
203 | LEMR | ≤ 0.2
204 | RFPS | ≤ 0.2
205 | QVIH | ≤ 0.2
206 | GACL | ≤ 0.2
207 | RLKH | 0.35
208 | RWVM | 0.413
209 | RWKM | ≤ 0.2
210 | RFKR | 0.522
211 | RLKR | 0.686
212 | RLVR | 0.257
213 | RFVR | ≤ 0.2
214 | RSKN | ≤ 0.2
215 | RSVR | 0.293
216 | RWYM | ≤ 0.2

Row | Variant | one-hybrid fitness for binding NBS DNA
217 | NFKR | ≤ 0.2
218 | RSKR | 0.682
219 | YFYC | ≤ 0.2
220 | QASC | ≤ 0.2
221 | LDYW | ≤ 0.2
222 | GGII | ≤ 0.2
223 | RCKR | 0.76
224 | RWKP | ≤ 0.2
225 | RHVR | 0.248
226 | RPKR | ≤ 0.2
227 | RWKR | 0.372
228 | RHKH | 0.326
229 | RWVR | 0.259
230 | RDKR | ≤ 0.2
231 | RHKR | 0.701
232 | FTQR | ≤ 0.2
233 | PCEF | ≤ 0.2
234 | PQIS | ≤ 0.2
235 | NIFS | ≤ 0.2
236 | NWPM | ≤ 0.2
237 | QHVW | ≤ 0.2
238 | NGRT | ≤ 0.2
239 | SSRN | ≤ 0.2
240 | GTQF | ≤ 0.2

Row | Variant | one-hybrid fitness for binding NBS DNA
241 | RCIC | ≤ 0.2
242 | RRPC | 0.249
243 | RRIH | 0.338
244 | RREN | ≤ 0.2
245 | RRRN | 0.618
246 | RRIC | 0.399
247 | RRYN | 0.26
248 | RCES | 0.207
249 | RCRN | 0.23
250 | RRES | 0.578
251 | RRIS | 0.661
252 | RRIN | 0.206
253 | NKTG | ≤ 0.2
254 | YEAN | ≤ 0.2
255 | WTTS | ≤ 0.2
256 | MTMK | ≤ 0.2
257 | HRPA | ≤ 0.2
258 | GPSL | ≤ 0.2
259 | CRYG | ≤ 0.2
260 | RPYS | ≤ 0.2
261 | RRPN | ≤ 0.2
262 | RRPD | ≤ 0.2
263 | RRRD | 0.202
264 | RRPS | 0.568

Row | Variant | one-hybrid fitness for binding NBS DNA
265 | RRRS | 0.74
266 | RRRP | 0.283
267 | RRYD | ≤ 0.2
268 | RRYS | 0.661
269 | VRHA | ≤ 0.2
270 | LNEM | ≤ 0.2
271 | ADCG | ≤ 0.2
272 | SSQM | ≤ 0.2
273 | DSAV | ≤ 0.2
274 | PELK | ≤ 0.2
275 | STQD | ≤ 0.2
276 | GVGA | ≤ 0.2
277 | SIFQ | ≤ 0.2
278 | NRTT | ≤ 0.2
279 | KRTP | ≤ 0.2
280 | KPTR | ≤ 0.2
281 | KRTS | 0.448
282 | KCTR | ≤ 0.2
283 | KRTT | 0.583
284 | KRTN | ≤ 0.2
285 | KCTT | ≤ 0.2
286 | KRTR | 0.563
287 | EFMG | ≤ 0.2
288 | NTNM | ≤ 0.2

Row | Variant | one-hybrid fitness for binding NBS DNA
289 | VSAH | ≤ 0.2
290 | AAKR | 0.205
291 | NKSI | ≤ 0.2
292 | GMFR | ≤ 0.2
293 | SFAG | ≤ 0.2
294 | TCHR | ≤ 0.2
295 | TRHR | 0.409
296 | TRNR | 0.466
297 | TRGR | 0.389
298 | TRYR | 0.301
299 | ARGR | ≤ 0.2
300 | TRDR | ≤ 0.2
301 | TRHN | ≤ 0.2
302 | TCGR | ≤ 0.2
303 | TRRR | 0.682
304 | TCNR | ≤ 0.2
305 | TCRR | 0.333
306 | RYPE | ≤ 0.2
